About 79,000 compounds went through this panel and 15% of them were active in at least one assay; those are over-represented in the sample as a whole. Active and inactive are the calls of the source. No stated cut-off is given here; in the data, active means growth inhibition above about 70%; inactive means the rest.

The nature of one assay: NCI Yeast Anticancer Drug Screen. Data for the mec2-1 strain (AID 157). The note with it: S. cerevisiae mec2-1 strain, at 100.0 µM, active compounds read high. In outline:
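Vehicle-treated cultures served as reference for growth inhibition of compound-exposed mec2-1 yeast.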
Take `Cc1ccc2nc(N/N=C/c3ccc(C)s3)cc(C)c2c1`: the growth inhibition was 96% (active).

As to `COc1cc(NCCCCCNC(C)C)c2ncccc2c1Cl`, the growth inhibition was 10% (inactive).

Take `COc1ccc2cc(CN3CCC(C4CCN(Cc5ccc6cc(OC)ccc6c5)CC4)CC3)ccc2c1`: the growth inhibition was 98% (active).

Consider `CC(=O)O/N=C/c1c2ccccc2cc2ccccc12`, for which the growth inhibition was 26% (inactive).

Turning to `CC[C@@]1(OC(=O)CN(C)C)C(=O)OCc2c1cc1n(c2=O)Cc2cc3ccccc3nc2-1`, the growth inhibition is 97% (active).

For the compound `CC1(C)CC(=O)C(C(CC(c2ccccc2)c2cc3c(cc2O)OCO3)C2=C(O)CC(C)(C)CC2=O)=C(O)C1` (configuration not stated), the growth inhibition was 87% (active).

Regarding `CCCCCCC(CCl)c1sc(-c2csc(CCNC(=O)OC(C)(C)C)n2)nc1C(=O)OC` (configuration not stated), the growth inhibition is 96% (active).

Regarding `CCOC(=O)C1=C(C)NC(C)=C(C(=O)OCC)C1c1cccc([N+](=O)[O-])c1`, the growth inhibition is 83% (active).

Take `Cc1ccc2c(/C=C/c3ccc(N(C)C)cc3)ccnc2c1C`: the growth inhibition was 58% (inactive).

On to `O=C1C(Br)=CC(Br)(Br)C=C1Br`, for which the growth inhibition is 99% (active).

The next assay is described as follows: NCI Yeast Anticancer Drug Screen. Data for the rad14 strain (AID 159).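 Further: 0% = growth of vehicle-treated control cultures.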 The note with it: S. cerevisiae rad14 strain growth inhibition; at 1.2 µM; active compounds read high. In outline:
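Test compounds were applied to a repair-deficient yeast strain. Its growth was then compared with that of cultures given vehicle alone, and inhibition was expressed relative to those controls.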
On to `CNC(=O)OCc1c(COC(=O)NC)c(C)n(-c2ccc(Cl)c(Cl)c2)c1C`, for which the growth inhibition is -38% (inactive).

As for `COc1ccc2nc(N/N=C/c3sccc3C)cc(C)c2c1`, the growth inhibition is -50% (inactive).

On to `O=C(O)/C=C\C(=O)NNc1ccc(Br)cc1`, for which the growth inhibition was 4% (inactive).

Turning to `S=c1[nH]nc(Cc2ccccc2)c(=S)[nH]1`, the growth inhibition was -3% (inactive).

As for `COc1ccc2nc3cccc([N+](=O)[O-])c3c(NCCCO)c2c1`, the growth inhibition was 97% (active).

Consider `CCN(CC)CCSc1c2ccccc2nc2cc(NCC(=O)Nc3ccccc3-c3ccccc3NC(=O)CNc3ccc4c(SCCN(CC)CC)c5ccccc5nc4c3)ccc12`, for which the growth inhibition is -14% (inactive).

Consider `Cc1ccc(N(C=O)c2c([N+](=O)[O-])cc([N+](=O)[O-])c3c2=[N+]([O-])CN=3)cc1`, for which the growth inhibition is -15% (inactive).

As for `COc1ccc(C(=O)OCCc2ccccc2)cc1`, the growth inhibition is 5% (inactive).

For the compound `COc1ccc(C(=O)NCCN(C)C)c2nc3ccccc3cc12`, the growth inhibition was 7% (inactive).

On to `NCC(O)CSCc1ccc(Cl)cc1` (configuration not stated), for which the growth inhibition was -2% (inactive).

Turning to `CN(C)/N=N/c1nc[nH]c1C(N)=O`, the growth inhibition was -2% (inactive).

Consider `COc1ccc(/C(=N/O)c2ccccc2C2=Nc3ccccc3C(NCc3ccccc3)O2)cc1C` (configuration not stated), for which the growth inhibition was 1% (inactive).

As for `CCCC(=O)OC(OC(=O)CCC)c1ccc([N+](=O)[O-])o1`, the growth inhibition was -6% (inactive).

For the compound `O=C(/C(=C/c1ccccc1)CBr)c1ccccc1`, the growth inhibition was 3% (inactive).

With `Cc1cccc(N2CCN(C(=O)/C(=C/c3ccccc3)NC(=O)c3ccccc3)CC2)c1`, the growth inhibition was -4% (inactive).

Regarding `c1cc(Nc2ccc3c(c2)OCO3)c2cc(C3CCCCC3)ccc2n1`, the growth inhibition is 5% (inactive).

For `Cc1ccc2nc(N/N=C/c3ccc(C)s3)cc(C)c2c1`, the growth inhibition was -32% (inactive).

Regarding `COc1cc(NCCCCCNC(C)C)c2ncccc2c1Cl`, the growth inhibition was 0% (inactive).

As for `COc1ccc2cc(CN3CCC(C4CCN(Cc5ccc6cc(OC)ccc6c5)CC4)CC3)ccc2c1`, the growth inhibition is -19% (inactive).

Turning to `CC(=O)O/N=C/c1c2ccccc2cc2ccccc12`, the growth inhibition is -2% (inactive).

As to `CC[C@@]1(OC(=O)CN(C)C)C(=O)OCc2c1cc1n(c2=O)Cc2cc3ccccc3nc2-1`, the growth inhibition was 2% (inactive).

For the compound `CC1(C)CC(=O)C(C(CC(c2ccccc2)c2cc3c(cc2O)OCO3)C2=C(O)CC(C)(C)CC2=O)=C(O)C1` (configuration not stated), the growth inhibition was -1% (inactive).

As for `CCCCCCC(CCl)c1sc(-c2csc(CCNC(=O)OC(C)(C)C)n2)nc1C(=O)OC` (configuration not stated), the growth inhibition is 0% (inactive).

For `CCOC(=O)C1=C(C)NC(C)=C(C(=O)OCC)C1c1cccc([N+](=O)[O-])c1`, the growth inhibition was -39% (inactive).

As for `Cc1ccc2c(/C=C/c3ccc(N(C)C)cc3)ccnc2c1C`, the growth inhibition is -25% (inactive).

In the case of `O=C1C(Br)=CC(Br)(Br)C=C1Br`, the growth inhibition is -32% (inactive).

Staying with this assay, now noted: S. cerevisiae rad14 strain growth inhibition; at 3.7 µM; active compounds read high.
As for `CNC(=O)OCc1c(COC(=O)NC)c(C)n(-c2ccc(Cl)c(Cl)c2)c1C`, the growth inhibition was -16% (inactive).

As for `COc1ccc2nc(N/N=C/c3sccc3C)cc(C)c2c1`, the growth inhibition is -19% (inactive).

Turning to `O=C(O)/C=C\C(=O)NNc1ccc(Br)cc1`, the growth inhibition was 99% (active).

On to `S=c1[nH]nc(Cc2ccccc2)c(=S)[nH]1`, for which the growth inhibition was 26% (inactive).

With `COc1ccc2nc3cccc([N+](=O)[O-])c3c(NCCCO)c2c1`, the growth inhibition was 98% (active).

With `CCN(CC)CCSc1c2ccccc2nc2cc(NCC(=O)Nc3ccccc3-c3ccccc3NC(=O)CNc3ccc4c(SCCN(CC)CC)c5ccccc5nc4c3)ccc12`, the growth inhibition was -15% (inactive).

`Cc1ccc(N(C=O)c2c([N+](=O)[O-])cc([N+](=O)[O-])c3c2=[N+]([O-])CN=3)cc1`: the growth inhibition is 1% (inactive).

Turning to `COc1ccc(C(=O)OCCc2ccccc2)cc1`, the growth inhibition is 0% (inactive).

Regarding `COc1ccc(C(=O)NCCN(C)C)c2nc3ccccc3cc12`, the growth inhibition was 3% (inactive).

Take `NCC(O)CSCc1ccc(Cl)cc1` (configuration not stated): the growth inhibition was -2% (inactive).

Consider `CN(C)/N=N/c1nc[nH]c1C(N)=O`, for which the growth inhibition was -2% (inactive).

As to `COc1ccc(/C(=N/O)c2ccccc2C2=Nc3ccccc3C(NCc3ccccc3)O2)cc1C` (configuration not stated), the growth inhibition is 2% (inactive).

With `CCCC(=O)OC(OC(=O)CCC)c1ccc([N+](=O)[O-])o1`, the growth inhibition is -4% (inactive).

In the case of `O=C(/C(=C/c1ccccc1)CBr)c1ccccc1`, the growth inhibition is 9% (inactive).

As to `Cc1cccc(N2CCN(C(=O)/C(=C/c3ccccc3)NC(=O)c3ccccc3)CC2)c1`, the growth inhibition was -6% (inactive).

For the compound `c1cc(Nc2ccc3c(c2)OCO3)c2cc(C3CCCCC3)ccc2n1`, the growth inhibition is 5% (inactive).

Consider `Cc1ccc2nc(N/N=C/c3ccc(C)s3)cc(C)c2c1`, for which the growth inhibition was -18% (inactive).

With `COc1cc(NCCCCCNC(C)C)c2ncccc2c1Cl`, the growth inhibition was 5% (inactive).

Take `COc1ccc2cc(CN3CCC(C4CCN(Cc5ccc6cc(OC)ccc6c5)CC4)CC3)ccc2c1`: the growth inhibition is -13% (inactive).

On to `CC(=O)O/N=C/c1c2ccccc2cc2ccccc12`, for which the growth inhibition was 0% (inactive).

Take `CC[C@@]1(OC(=O)CN(C)C)C(=O)OCc2c1cc1n(c2=O)Cc2cc3ccccc3nc2-1`: the growth inhibition is 8% (inactive).

As for `CC1(C)CC(=O)C(C(CC(c2ccccc2)c2cc3c(cc2O)OCO3)C2=C(O)CC(C)(C)CC2=O)=C(O)C1` (configuration not stated), the growth inhibition was 1% (inactive).

As for `CCCCCCC(CCl)c1sc(-c2csc(CCNC(=O)OC(C)(C)C)n2)nc1C(=O)OC` (configuration not stated), the growth inhibition is 1% (inactive).

Take `CCOC(=O)C1=C(C)NC(C)=C(C(=O)OCC)C1c1cccc([N+](=O)[O-])c1`: the growth inhibition is -32% (inactive).

With `Cc1ccc2c(/C=C/c3ccc(N(C)C)cc3)ccnc2c1C`, the growth inhibition is -11% (inactive).

Regarding `O=C1C(Br)=CC(Br)(Br)C=C1Br`, the growth inhibition is -10% (inactive).

For the origin of these results see PubChem BioAssay (NCI).
